In the library only some 21% were active in any assay of this set; here they are far more common.
Pf growth 48h: inhibits P. falciparum growth in the first generation, 48 h; P. falciparum luciferase growth in erythrocytes, 48 h; Potency, µM (highest dose often 28.7 µM), actives largely listed as inhibitors; 5.9% of 310,000 active; AID 504832
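Cell-based growth assay: transgenic P. falciparum expressing firefly luciferase, cultured in red cells within RPMI 1640 containing 0.5% w/v Albumax, 24 mM bicarbonate and gentamycin. A drop in luciferase activity indicates inhibition.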
Shiga toxin inh: Shiga toxin inhibition; Vero cells, Shiga toxin protein synthesis inhibition reporter; inhibition, % at 38.7 µM; 9.2% of 290,000 active; AID 2315; in the data active = inhibition mostly above about 28%, no sharp cut-off; inactive = mostly below about 43%
NS1 inh: blocks influenza NS1 protein function; Potency, µM (series often up to 46.1 µM); 0.4% of 270,000 active; AID 2326; calls by dose curve; also: actives are rising curves; nearly all actives have a fitted effect of over 50% in size
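Compounds were scored for reversing the slow growth caused by influenza A NS1 in S. cerevisiae, measured by optical density at 600 nm. Assay medium contained 2% galactose at pH 6.0; NS1-free yeast of the same strain were the positive control.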
SARS PLpro yeast: SARS-CoV PLP inhibition in yeast | AID 485353 | S. cerevisiae expressing SARS-CoV PLpro, growth rescue | 0.19% of 330,000 active | Potency, µM (doses to about 32.9 µM), hits mostly activators; calls by dose curve; also: nearly all actives have a fitted effect of over 55% in size
Pf growth 96h: P. falciparum growth inhibition at 96 hours; P. falciparum luciferase reporter growth, 96 h; Potency, µM (series often up to 28.7 µM), actives largely listed as inhibitors; 6.9% of 320,000 active; AID 504834
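96 h incubation, 37 C, 5% CO2, of luciferase-reporter P. falciparum-infected RBCs (2% hematocrit, 0.05% parasitemia final) with test compounds; endpoint luminescence.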
CHX counter: affects cycloheximide protein synthesis inhibition readout, counter-screen; cell reporter, cycloheximide protein synthesis inhibition counterscreen; AID 2314; max response, %; 12% of 300,000 active; in the data active = max response mostly above about 13%, no sharp cut-off; inactive = mostly below about 14%; also: read at 38.3 µM for the half of the compounds with a filed dose
Large screens that a line does not name were inactive. Unless noted, calls follow the shape of the dose curve; as a rule, active = well fitted inhibition curve with a large enough effect; inconclusive = small, poorly fitted or top-dose-only effect, or another doubt; inactive = no such curve, though single readings can be large or run the other way.

O=C(Nc1nc(-c2ccccc2)cs1)C1CCCO1 (stereo not drawn)	Shiga toxin inh 111, Pf growth 96h inconclusive, CHX counter 38
CC1(C)CC2CC(C)(CN2S(=O)(=O)c2ccc(C(=O)Nc3ccc(S(=O)(=O)N4CCOCC4)cc3)cc2)C1 (stereo not drawn)	Pf growth 48h 10.4µM, Pf growth 96h inconclusive
COc1ccc(NC(=O)C2CCN(S(=O)(=O)c3c(C)noc3/C=C/c3cccs3)CC2)cc1Cl	none (no result: Pf growth 48h, NS1 inh, SARS PLpro yeast, Pf growth 96h)
Cc1nc(CCNC(=O)C2CCC(=O)N(Cc3cccc(F)c3)C2)sc1C (stereo not drawn)	SARS PLpro yeast inconclusive
Cc1nonc1NC(=O)CSc1ccccn1	none
CCOc1cc(Br)c(COc2ccc(C)nc2[N+](=O)[O-])cc1OCC	Pf growth 48h inconclusive, Pf growth 96h inconclusive
COc1ccc(-c2cc(C(=O)N3CCCCC3)no2)cc1OC	Shiga toxin inh 76.7, CHX counter 38.5
COC(=O)C1=C(CSc2nc3c(cc2C#N)CN(C)CC3)OC(N)=C(C#N)C1c1ccc(F)cc1 (stereo not drawn)	Pf growth 48h 9.3µM, Pf growth 96h inconclusive
Cc1ccc(C(=O)N2CC(=O)Nc3ccc(F)cc3C2c2ccccc2)cc1[N+](=O)[O-] (stereo not drawn)	Pf growth 48h 9.3µM, Pf growth 96h inconclusive
COC(=O)c1sc(-c2ccc(Cl)cc2)cc1NC(=O)/C=C/C(=O)O	none
COc1ccc(CNC(=O)c2ccc(-c3ccccc3)cc2)cc1	Shiga toxin inh 79.3, CHX counter 45.1
O=C(Nc1ccc(OC(=O)c2ccco2)cc1)c1ccco1	Shiga toxin inh 32, Pf growth 96h inconclusive
Cc1ccc(OCC(=O)Nc2cccc(C)n2)c(C)c1	Shiga toxin inh 77, CHX counter 36 (no result: Pf growth 96h)
Cn1cccc1CC(=O)N/N=C/c1ccc(Cl)c([N+](=O)[O-])c1	Pf growth 48h inconclusive
O=C(NN1C(=O)c2ccccc2NC1c1ccoc1)c1ccccc1 (stereo not drawn)	none (no result: NS1 inh)
CC(=O)N1CCN(CCN=CC2=C(O)CC(c3cccs3)CC2=O)CC1 (stereo not drawn)	none
COc1ccc(C(=O)C2CCCN(Cc3ccc(Sc4nncn4C)o3)C2)cc1F (stereo not drawn)	none
O=c1oc2cc(Cl)ccc2n1CSc1nc2ccccc2s1	Shiga toxin inh 58, Pf growth 96h inconclusive, CHX counter 31 (no result: Pf growth 48h)
COc1ccc(C(F)(F)F)cc1NC(=O)c1nc2nc(C)cc(C(F)F)n2n1	Pf growth 48h 3.7µM, Pf growth 96h inconclusive
Cc1cc(Nc2ccc(F)c(F)c2)nc(-c2ccccc2O)n1	Pf growth 48h inconclusive, Pf growth 96h inconclusive
CCOC(=O)C1(C)NC(c2ccc(OC)cc2OC)C2C(=O)N(CC)C(=O)C21 (stereo not drawn)	none
CN(C)C(=O)CCc1ccc2c3c([nH]c2c1)[C@]1(CCc2ccccc2)[C@@H](C(=O)N2CCCCC2)C[C@H](CC(=O)NC(C)(C)C)C(=O)N1CC3	none (no result: Pf growth 48h, Shiga toxin inh, NS1 inh, Pf growth 96h, CHX counter)
Cc1ccc(CNC(=O)c2ccccc2NC(=O)CSc2nnnn2C)cc1	none
Cc1cc(C2N=C(N)Nc3nc4ccccc4n32)c(C)n1-c1ccccc1Cl (stereo not drawn)	NS1 inh inconclusive (no result: Pf growth 48h)
O=C(Nc1nc2ccccc2[nH]1)c1ccc(F)cc1	Pf growth 96h 1.5µM, CHX counter 20
O=C(NCc1ccc(F)cc1)C1CCCN(C(=O)Nc2ccc(F)cc2)C1 (stereo not drawn)	none
COc1ccccc1C(C[N+](=O)[O-])c1c(N)n(C)c(=O)n(C)c1=O (stereo not drawn)	Pf growth 48h inconclusive, Pf growth 96h inconclusive
O=C(Nc1cccc2cccnc12)c1ccc(Br)cc1Br	none (no result: Shiga toxin inh)
Cc1oc(-c2ccc(Cl)cc2)cc1-c1nn2c(-c3ccoc3C)nnc2s1	Pf growth 48h inconclusive, NS1 inh 10µM, Pf growth 96h inconclusive
Cc1sc2ncnc(Sc3nnnn3-c3ccc(Cl)cc3)c2c1C	Pf growth 48h 8.3µM, Pf growth 96h inconclusive
CC(=O)N1c2c(cc(Br)cc2S(=O)(=O)N2CCN(c3ccccc3F)CC2)CC1C (stereo not drawn)	Pf growth 48h inconclusive, Pf growth 96h 12µM
O=C(Nc1cccc(F)c1)c1c(F)c(F)c(F)c(F)c1F	Pf growth 48h 13µM (no result: Pf growth 96h)
COc1ccc(C(=O)Nc2nnc(CC(=O)N/N=C/c3ccc(O)cc3O)s2)cc1	Shiga toxin inh 42.9, Pf growth 96h inconclusive, CHX counter 17.2
Fc1ccc(Sc2ccccc2CNC2=NCCN2)cc1	Pf growth 48h 5.9µM, Pf growth 96h 2.1µM
O=C(NCc1ccccc1Cl)c1cnc2n(c1=O)CCS2	none (no result: Pf growth 48h)
O=C(Nc1ccc(Cl)cc1C(F)(F)F)c1ccc(Cl)cc1	CHX counter 16
COc1ccc(S(=O)(=O)N2CCCCCC2)cc1C(=O)N1CCN(c2ccccc2C)CC1	Pf growth 48h 12µM, Pf growth 96h 5.9µM (no result: Shiga toxin inh, NS1 inh, CHX counter)

Source: PubChem BioAssay
